Hits are enriched below; roughly 3.4% of the tested compounds scored in any of these assays.
ADAM17 inh: ADAM17 inhibitors, primary screen, biochemical, QFRET; Disintegrin and metalloproteinase domain-containing protein 17 (Homo sapiens), P78536; recombinant ADAM17, EDANS/DABCYL FRET peptide cleavage; inhibition, % at 6.95 µM; hit rate 0.83% among 370,000; AID 720648, 2013;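 active = inhibition above the mean of compounds lying between control limits plus 3 SD, set per campaign, cut at about 8.5% in these data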;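 note: 0% = DMSO-only wells as the low control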
PLCg1 inh: PLC-gamma1 enzyme inhibitors, primary screen, biochemical, fluorescence, purified enzyme; 1-phosphatidylinositol 4,5-bisphosphate phosphodiesterase gamma-1 (Homo sapiens), P19174; fluorogenic substrate; inhibition, % at 12.2 µM; hit rate 0.84% among 370,000; AID 720700, 2013; in the data active = inhibition above about 9.5%
HGIII-sPLA2 inh: human group III sPLA2 inhibitors, primary screen, biochemical, QFRET, BODIPY PC-A2 liposome substrate; inhibition, % at 12.2 µM; QFRET BODIPY PC-A2 liposome hydrolysis, fluorescence; hit rate 0.56% among 370,000;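 active = inhibition above mean plus 3 SD of compounds lying within the high and low control bounds, cut at about 19% in these data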;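 note: 0% = median of test compound wells and 100% = no enzyme DMSO wells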
PLCb3 inh: human PLC-beta3 inhibitors, primary screen, biochemical, fluorescence; 1-phosphatidylinositol 4,5-bisphosphate phosphodiesterase beta-3 (Homo sapiens), Q01970; Purified PLC-beta3, fluorogenic substrate; inhibition, % at 12.2 µM; hit rate 0.18% among 370,000; in the data active = inhibition above about 11%;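 note: 0% = median of compound wells on plate and 100% = full blocker control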
ADAM10 inh: human ADAM10 inhibitors, primary screen, biochemical, QFRET, HTS; Disintegrin and metalloproteinase domain-containing protein 10 (Homo sapiens), O14672; hit rate 0.62% among 370,000; recombinant ADAM10, EDANS/DABCYL FRET peptide cleavage, 3 h; inhibition, % at 7 µM;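 active = inhibition above a per-campaign cutoff equal to the mean of compounds falling between control-based bounds plus 3 SD, cut at about 20% in these data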;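 note: 0% = DMSO wells while the 100% control is not disclosed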
proKLK7 act: proKLK7 zymogen activators, primary screen, biochemical, fluorescence intensity | Kallikrein-7 (Homo sapiens), P49862 | purified proKLK7, EDANS-DABCYL substrate fluorescence; 100% is mature enzyme control, 0% vehicle | activation, % at 7 µM | hit rate 0.9% among 370,000;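 active = activation above the mean of all tested compounds plus 3 SD, computed per campaign excluding outliers beyond control limits, cut at about 13% in these data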
Target sequence (P49862 whole entry, looked up): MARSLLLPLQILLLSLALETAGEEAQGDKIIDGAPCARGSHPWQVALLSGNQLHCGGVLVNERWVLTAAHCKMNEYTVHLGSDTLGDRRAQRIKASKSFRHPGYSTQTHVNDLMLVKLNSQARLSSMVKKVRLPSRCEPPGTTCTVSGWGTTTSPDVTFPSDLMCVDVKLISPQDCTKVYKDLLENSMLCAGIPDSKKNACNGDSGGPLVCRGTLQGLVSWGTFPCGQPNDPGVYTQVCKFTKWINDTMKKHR
proKLK7 act conf: proKLK7 zymogen activators, confirmation, biochemical, fluorescence intensity, triplicate; shares compounds with proKLK7 act; purified proKLK7, EDANS-DABCYL substrate fluorescence; scaled: vehicle 0, mature enzyme 100; activation, % at 7 µM; hit rate 68% among 3,200; AID 686949, 2013;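 active = activation, as change over the incubation, above the mean of all tested compounds plus 3 SD, cut at about 13% in these data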
EDANS interfere: EDANS-DABCYL substrate optical interference, artefact control for kallikrein-7 zymogen activator project, biochemical, fluorescence intensity, high throughput. shares compounds with proKLK7 act. no enzyme, 4 h; solvent 0%, active enzyme control 100%. activation, % at 7 µM. hit rate 80% among 3,200. AID 686952, 2013;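 active = activation above the all-compound mean plus 3 SD, ignoring values outside control-based bounds, cut at about 4.8% in these data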;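 note: value is the 4 h activation minus the activation read at time zero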
EDANS interf: optically interferes with EDANS-DABCYL fluorescence, kallikrein-7 activator counter-screen; shares compounds with proKLK7 act; EDANS-DABCYL peptide fluorescence interference, no enzyme; EC50, µM; hit rate 20% among 250;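 active = compounds that raise the fluorescence signal in this interference counterscreen, with EC50 at or below 10 µM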;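 note: intact quenched peptide substrate alone read at 355 nm excitation and 520 nm emission; signal is fluorescence gain from T0 to T4 after four hours at room temperature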
An asterisk follows results filed as active; i = inactive; · = not tested or not shown.

SMILES	ADAM17 inh	PLCg1 inh	HGIII-sPLA2 inh	PLCb3 inh	ADAM10 inh	proKLK7 act	proKLK7 act conf	EDANS interfere	others
CC1CN(S(=O)(=O)c2cccc(C(=O)OCc3cc(=O)oc4cc(O)ccc34)c2)CC(C)O1 (stereo not drawn)	-126	-249	-27	-277	-484	375*	540*	528*
COc1ccccc1-n1c(-c2cc(-c3ccc(F)cc3)n[nH]2)n[nH]c1=S	4	1	-5	-1	7	0	·	·
COC(=O)C1CCN(C(=O)c2cc(-c3ccco3)nc3ccccc23)CC1	-443	i	-5	i	i	48*	36*	27*	EDANS interf=>70
COCCCn1c(=N)c(C(N)=S)cc2c(=O)n3cccc(C)c3nc21	i	-337	7	i	i	35*	21*	24*
CS(=O)(=O)c1ccc(OC[C@@H](O)CN2CCC(C(O)(c3ccccc3)c3ccccc3)CC2)cc1	-2	-1	-16	2	1	0	·	·
COc1ccc(C2=Cc3ccc(OC(C)=O)cc3OC2)cc1	-24	-117	-5	-161	-77	24*	14*	11*
CC(=O)Nc1ccccc1NC(=O)C/C(C)=N/NC(=O)c1cccnc1	-1	1	2	-5	1	1	·	·
CCc1ccc(-c2cc(C(=O)NN3CCOCC3)c3ccccc3n2)s1	i	i	-4	i	i	49*	79*	68*
CCCCN1C(=O)c2cccc3cc(O)cc(c23)C1=O	-2	i	-10	i	-3	31*	48*	68*
CC(C)C[C@H]1CN([C@@H](Cc2ccccc2)CN2CCC[C@H]2CN2C(=O)C(=O)NC[C@@H]2Cc2ccccc2)C(=O)C(=O)N1CC1CCCCCC1	1	2	12	2	-19	0	·	·
COC(=O)C1=CN(Cc2ccc(OC)c(OC)c2)C=C(C(=O)OC)C1c1ccc(O)cc1	-451	-382	-8	-434	i	21*	-147	-168
CCOC(=O)CC(=O)CSc1nc2c(c(C)c1C#N)CCC2	-24	-41	-8	-52	-78	45*	75*	70*
Cc1noc(C)c1COc1ccc(C(=O)N2CCN(S(=O)(=O)c3ccc(F)cc3)CC2)cc1	-8	0	12	-5	-6	0	·	·
CN(C)CCNc1oc(-c2ccccc2F)nc1C#N	-209	i	7	i	i	57*	30*	33*
CC(=O)Nc1ccc(-c2nc3ccc(NC(C)=O)cc3o2)cc1	-350	-362	16	i	i	33*	26*	16*	EDANS interf=>69
CCc1cc(C(=O)NNC(=S)NCc2ccccc2)cs1	-4	1	3	8	1	0	·	·
COc1ccc(S(=O)(=O)N2CCc3ccccc3C2)cc1C(=O)O	1	1	-6	-2	-1	0	·	·
c1cc(Nc2ncnc3sc4c(c23)CCC4)ccn1	-173	i	-2	i	i	32*	56*	64*
C[C@H](CO)N1C[C@H](C)[C@@H](CN(C)C(=O)Nc2ccc(C(F)(F)F)cc2)OCc2cn(nn2)CCCC1=O	-4	0	7	-2	-13	-1	·	·
Cc1ccc(OCC(=O)Nc2cccc(S(=O)(=O)N3CCCCCC3)c2)c([N+](=O)[O-])n1	3	3	5	0	9	0	·	·
O=C1CCCc2nc3c(cc21)C(O)Oc1ccccc1-3 (stereo not drawn)	-193	i	0	i	i	71*	52*	65*
CN1C=CC2=C(C#N)C(N)C(C#N)(C#N)C(c3ccccc3)C2C1 (stereo not drawn)	-80	-241	-10	-284	-295	25*	33*	35*
CCN(CC)S(=O)(=O)c1cccc(-c2cn3cccnc3n2)c1	i	-474	-4	i	i	21*	38*	25*	EDANS interf=>70
N#Cc1cc(-c2ccccc2)c[nH]c1=O	-241	-103	-19	-133	i	20*	7	10*
Cc1cccc(-n2c(=O)c(C#N)cc3c(=O)n4ccccc4nc32)c1	i	-295	8	-387	i	16*	51*	72*
SMILES	ADAM17 inh	PLCg1 inh	HGIII-sPLA2 inh	PLCb3 inh	ADAM10 inh	proKLK7 act	proKLK7 act conf	EDANS interfere	others
O=P(Cc1ccccc1)(c1ccccc1)c1ccccc1	1	8	-4	6	2	-1	·	·
CC(C)c1ccc(OC(=O)c2ccc3c(=O)n4c(nc3c2)CCC4)cc1	2	1	-2	-4	-6	-3	·	·
Nc1nccnc1C(=O)OCc1nc2sc3c(c2c(=O)[nH]1)CCCC3	-47	-48	16	-58	-144	49*	89*	75*	EDANS interf=6.5*
CCCCc1cc(=O)oc2c(CN3CCCC3)c(O)ccc12	i	i	5	i	i	77*	65*	74*
CCCn1c(-c2cccs2)nc2nc3ccccc3nc21	i	i	3	i	i	41*	-55	-64
COc1ccc(-c2c(C)oc3c(CN4CCCCC4C)c(O)ccc3c2=O)cc1 (stereo not drawn)	i	i	-7	i	i	41*	50*	52*
C=CCCC1CN(CC=C)S(=O)(=O)c2c(F)cccc2O1 (stereo not drawn)	-2	1	-2	0	-4	0	·	·
O=C(COC(=O)Cc1cccc(C(F)(F)F)c1)Nc1ccc2[nH]c(=O)[nH]c2c1	-5	-3	-6	-7	-9	0	·	·

Source: PubChem
